PHOSPHO1 inh – PubChem AID 1565; Phosphoethanolamine/phosphocholine phosphatase (Homo sapiens), Q8TCT1; recombinant PHOSPHO1, absorbance phosphatase assay; inhibition, % at 13.3 µM; actives 1.1% (n = 290,000); in the data active means inhibition above about 60%
Target sequence (Q8TCT1 whole entry, looked up): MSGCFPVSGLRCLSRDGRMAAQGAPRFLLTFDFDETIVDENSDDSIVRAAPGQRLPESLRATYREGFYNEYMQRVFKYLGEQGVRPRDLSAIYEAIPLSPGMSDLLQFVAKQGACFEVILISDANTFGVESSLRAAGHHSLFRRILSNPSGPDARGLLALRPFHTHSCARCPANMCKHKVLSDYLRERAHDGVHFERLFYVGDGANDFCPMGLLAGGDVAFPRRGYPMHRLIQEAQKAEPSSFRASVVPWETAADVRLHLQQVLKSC
WT yeast gro inh – growth inhibition of WT strain, primary screen, mitochondrial fusion inhibitor project, WT and mutant strains, chemical genetic. mitochondrial fusion phenotypic screen. actives 2.1% (n = 190,000). inhibition, % at 10 µM; in the data active means inhibition above about 58%; tested in S. cerevisiae
TPT1 inhibitor – Candida albicans TPT1 enzyme inhibitors, primary screen, biochemical, fluorescence polarization; tRNA 2'-phosphotransferase TPT1 (Candida albicans SC5314); recombinant caTPT1, FP RNA substrate dephosphorylation; inhibition, % at 5 µM; actives 0.81% (n = 300,000); AID 1962, 2009;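 active means inhibition above the mean of all tested compounds plus 3 SD, set per screening campaign, cut at about 24% in these data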
Platelet DG rel – inhibitors of platelet dense granule secretion, primary screen, cell-based, MLPCN, human platelets | human platelet-rich plasma, SFLLRN dense granule ATP release, luminescence | inhibition, %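 (compounds screened at 7.5 µM in platelet-rich plasma)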 | actives 0.22% (n = 300,000);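 active means mean replicate score, as percent of positive control, at or above 50; inconclusive means mean below 50 but at least one replicate at or above 50; inactive means mean and every replicate below 50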
Rtt109 Vps75 – inhibitors of C. albicans Rtt109/Vps75 HAT, primary screen, biochemical, ThioGlo CoA-SH fluorescence, plate reader; purified Rtt109/Vps75, 4 h; actives 0.16% (n = 330,000); inhibition, % at 34.9 µM;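 active means inhibition of at least 50% in every replicate; inconclusive means best replicate reaches 50% inhibition but some replicates fall short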
Target sequence (Q5AAJ8 whole entry, looked up): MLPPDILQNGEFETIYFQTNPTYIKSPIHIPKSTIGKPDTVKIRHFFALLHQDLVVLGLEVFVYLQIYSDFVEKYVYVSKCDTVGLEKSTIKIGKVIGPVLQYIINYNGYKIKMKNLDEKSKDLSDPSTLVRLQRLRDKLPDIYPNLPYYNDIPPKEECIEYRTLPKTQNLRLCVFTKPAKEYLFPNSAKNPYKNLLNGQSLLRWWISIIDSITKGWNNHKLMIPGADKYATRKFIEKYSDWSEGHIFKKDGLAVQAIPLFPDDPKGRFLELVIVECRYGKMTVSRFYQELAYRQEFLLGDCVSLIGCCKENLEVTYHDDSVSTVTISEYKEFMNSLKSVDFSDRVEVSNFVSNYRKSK
SKKanGAS inh – S. pyogenes SKKanGAS growth inhibitors in kanamycin, primary screen, streptokinase expression inhibitor project, SKKanGAS strain, BacTiter-Glo luminescence. 6 h. inhibition, % at 7.5 µM. actives 1.3% (n = 300,000). AID 1662, 2009;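 active means mean replicate score, as percent of positive control median, at least 50; inconclusive means mean below 50 but one replicate at or above 50; inactive means mean and every replicate below 50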;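 further: strain carries kanamycin resistance gene driven by streptokinase promoter and grows in 40 µg/ml kanamycin; loss of luminescence reflects streptokinase promoter inhibition or plain growth inhibition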
Numbers stand for hits. Most compounds without a hit are left out; they make up all but 3.9% or so of the library.

Results for CCOC(=O)c1c(-c2ccc3ccccc3c2)csc1NC(=O)CCCC(=O)O ?
Rtt109 Vps75: inactive

What do the screens show for `CC(NC(=O)C1CCN(C(=O)Nc2ccccc2)CC1)c1ccccc1Cl` (centres undefined)?
Rtt109 Vps75: inactive

How did CN(C(=S)Nc1ccc(Oc2ccccc2)cc1)c1ccc(O)cc1 do in these assays?
PHOSPHO1 inh: inactive; WT yeast gro inh: inactive; TPT1 inhibitor: inactive; Platelet DG rel: inactive; Rtt109 Vps75: inactive; SKKanGAS inh: inactive

How did CC(=O)Nc1ccc(N(C(=O)c2ccccn2)C(C(=O)NC2CCCCC2)c2ccc(F)cc2)cc1 (centres undefined) do in these assays?
PHOSPHO1 inh: inactive; TPT1 inhibitor: inactive; Platelet DG rel: inactive; Rtt109 Vps75: inactive; SKKanGAS inh: inactive

What do the screens show for `CCCCOc1ccc(N2CC(C(=O)NCc3ccco3)CC2=O)cc1` (centres undefined)?
PHOSPHO1 inh: inactive; TPT1 inhibitor: inactive; Platelet DG rel: inactive; Rtt109 Vps75: inactive; SKKanGAS inh: inactive

How did CC(Sc1ccc(Cl)cc1)C(=O)Nc1ccccc1-c1ccccc1 (centres undefined) do in these assays?
PHOSPHO1 inh: inactive; WT yeast gro inh: 74.5; TPT1 inhibitor: inactive; Platelet DG rel: inactive; Rtt109 Vps75: inactive; SKKanGAS inh: inactive

What do the screens show for `CCCSc1nnc(CSc2nc3ccccc3s2)n1-c1ccccc1`?
PHOSPHO1 inh: inactive; WT yeast gro inh: inactive; TPT1 inhibitor: inactive; Platelet DG rel: inactive; Rtt109 Vps75: inactive; SKKanGAS inh: inactive

How did N/C(Cc1cccc2ccccc12)=N\OC(=O)c1ccccc1F do in these assays?
PHOSPHO1 inh: inactive; Platelet DG rel: inactive; Rtt109 Vps75: inactive; SKKanGAS inh: inactive

Results for COc1ccc(-c2nnc(NC(=O)c3ccc(S(=O)(=O)N4CCc5ccccc5C4)cc3)o2)cc1 ?
PHOSPHO1 inh: inactive; WT yeast gro inh: inactive; TPT1 inhibitor: inactive; Platelet DG rel: inactive; Rtt109 Vps75: inactive; SKKanGAS inh: 94

How did Cc1cccc(-n2cc(-c3ccccc3)c3c(N4CCOCC4)ncnc32)c1 do in these assays?
PHOSPHO1 inh: inactive; WT yeast gro inh: inactive; TPT1 inhibitor: inactive; Platelet DG rel: inactive; Rtt109 Vps75: inactive; SKKanGAS inh: inactive

What do the screens show for `CCc1nc2c3cnn(-c4cc(Cl)ccc4C)c3ncn2n1`?
PHOSPHO1 inh: inactive; WT yeast gro inh: inactive; TPT1 inhibitor: inactive; Platelet DG rel: inactive; Rtt109 Vps75: inactive; SKKanGAS inh: 53.1

How did O=C(Nc1ccc(N2CCOCC2)cc1)c1nc2ccccc2s1 do in these assays?
PHOSPHO1 inh: inactive; TPT1 inhibitor: inactive; Platelet DG rel: 88.0; Rtt109 Vps75: inactive; SKKanGAS inh: inactive

Results for S=c1[nH]nc(CCc2nc3ccccc3[nH]2)n1-c1cccc(Cl)c1 ?
PHOSPHO1 inh: inactive; WT yeast gro inh: inactive; TPT1 inhibitor: inactive; Platelet DG rel: inactive; Rtt109 Vps75: inactive; SKKanGAS inh: inactive

Results for CCOCC(=O)Nc1cc(S(=O)(=O)N2CCOCC2)ccc1N1CCCCC1 ?
PHOSPHO1 inh: 75; WT yeast gro inh: inactive; TPT1 inhibitor: inactive; Platelet DG rel: inactive; Rtt109 Vps75: inactive; SKKanGAS inh: inactive

What do the screens show for `COc1ccc(C(=O)N2CCCC(c3nc(-c4ccc(OC)c(OC)c4)no3)C2)c(OC)c1` (centres undefined)?
PHOSPHO1 inh: inactive; WT yeast gro inh: inactive; TPT1 inhibitor: inactive; Platelet DG rel: 50; Rtt109 Vps75: inactive; SKKanGAS inh: inactive

Results for COc1cccc(OCCNS(=O)(=O)c2ccccc2[N+](=O)[O-])c1 ?
Rtt109 Vps75: inactive

What do the screens show for `O=C(c1ccc(S(=O)(=O)N2CCCC2)cc1)N(c1ccc(F)cc1)C1C=CS(=O)(=O)C1` (centres undefined)?
PHOSPHO1 inh: inactive; TPT1 inhibitor: inactive; Platelet DG rel: inactive; Rtt109 Vps75: inactive; SKKanGAS inh: inactive

How did O=[N+]([O-])c1cccc(N/N=C/c2cccc(O)c2O)c1 do in these assays?
PHOSPHO1 inh: inactive; WT yeast gro inh: 62; TPT1 inhibitor: inactive; Platelet DG rel: inactive; Rtt109 Vps75: inactive; SKKanGAS inh: inactive

Results for COc1cc(/C=C2\SC(N3CCC(C)CC3)=NC2=O)ccc1O ?
PHOSPHO1 inh: inactive; TPT1 inhibitor: inactive; Platelet DG rel: inactive; Rtt109 Vps75: inactive; SKKanGAS inh: inactive

Results for FC(F)(F)c1cccc(NC(=S)NCC2COc3ccccc3O2)c1 (centres undefined) ?
PHOSPHO1 inh: inactive; WT yeast gro inh: 89; TPT1 inhibitor: inactive; Platelet DG rel: inactive; Rtt109 Vps75: inactive; SKKanGAS inh: inactive

What do the screens show for `Cc1ccc(C(=O)N2CCc3ccccc3C2)cc1S(=O)(=O)N1CCOCC1`?
PHOSPHO1 inh: inactive; TPT1 inhibitor: inactive; Platelet DG rel: inactive; Rtt109 Vps75: inactive; SKKanGAS inh: inactive

Results for O=C1CCCCN1CCC(=O)N1CCCC(N2CCN(c3ccccc3)CC2)C1 (centres undefined) ?
PHOSPHO1 inh: 75.4; TPT1 inhibitor: inactive; Platelet DG rel: inactive; Rtt109 Vps75: inactive; SKKanGAS inh: inactive

How did O=C(/C=C/c1ccccc1)NC(NC(=S)Nc1ccc(Cl)cc1Cl)C(Cl)(Cl)Cl (centres undefined) do in these assays?
PHOSPHO1 inh: inactive; WT yeast gro inh: inactive; TPT1 inhibitor: inactive; Platelet DG rel: inactive; Rtt109 Vps75: inactive; SKKanGAS inh: 76

What do the screens show for `COc1cccc(N/N=C/c2cccc(Br)c2O)c1`?
PHOSPHO1 inh: inactive; TPT1 inhibitor: inactive; Platelet DG rel: inactive; Rtt109 Vps75: inactive; SKKanGAS inh: 63

Results for CN1CCc2c(sc(/N=C/c3ccco3)c2C(N)=O)C1 ?
PHOSPHO1 inh: inactive; WT yeast gro inh: inactive; TPT1 inhibitor: inactive; Platelet DG rel: inactive; Rtt109 Vps75: inactive; SKKanGAS inh: inactive

How did Cc1c(NC(=O)CSc2nc3ccccc3c(=O)n2C(C)C)c(=O)n(-c2ccccc2)n1C do in these assays?
Rtt109 Vps75: inactive

How did COc1ccc(C(CNC(=O)CCC(=O)c2ccc(C)s2)N2CCOCC2)cc1 (centres undefined) do in these assays?
Rtt109 Vps75: inactive

Results for CCn1ccnc1CN(C)Cc1nc(-c2ccccc2)no1 ?
PHOSPHO1 inh: 60; WT yeast gro inh: inactive; TPT1 inhibitor: inactive; Platelet DG rel: inactive; Rtt109 Vps75: inactive; SKKanGAS inh: inactive

Results for O=C(c1ccc(Cl)cc1)c1cnc(-c2ccccc2)s1 ?
PHOSPHO1 inh: inactive; WT yeast gro inh: inactive; Rtt109 Vps75: inactive

Results for COc1cc([N+](=O)[O-])cc(/C=N/NC(=O)c2cc(C)nc3ccccc23)c1O ?
PHOSPHO1 inh: inactive; TPT1 inhibitor: inactive; Platelet DG rel: inactive; Rtt109 Vps75: inactive; SKKanGAS inh: 106.4

Assay outcomes deposited in PubChem by several laboratories.
